About 79,000 compounds went through this panel and 15% of them were active in at least one assay; those are over-represented in the sample as a whole. Values without a mark were called inactive. Active and inactive are the calls of the source. No stated cut-off is given here; in the data, active means growth inhibition above about 70%; inactive means the rest.
Experiments:
[1] = NCI Yeast Anticancer Drug Screen. Data for the rad50 strain (AID 155);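 further: 0% = growth of vehicle-only cultures of the same strain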; settings: S. cerevisiae rad50 strain growth inhibition, hits give high values
Summary of the method: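 Vehicle-treated cultures provide the reference for the growth inhibition reported for compound-exposed, repair-deficient yeast.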

[2] = NCI Yeast Anticancer Drug Screen. Data for the mec2-1 strain (AID 157); settings: S. cerevisiae mec2-1 strain, hits give high values
Summary of the method: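 Vehicle-treated cultures served as reference for growth inhibition of compound-exposed mec2-1 yeast.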

[3] = NCI Yeast Anticancer Drug Screen. Data for the sgs1 mgt1 strain (AID 161);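 further: 0% = growth of cultures given vehicle only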; settings: S. cerevisiae sgs1 mgt1 strain, hits give high values
Summary of the method: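 Mutant yeast exposed to compound; growth scored against vehicle-only wells.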

[4] = NCI Yeast Anticancer Drug Screen. Data for the cln2 rad14 strain (AID 165);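 further: 0% = growth equal to vehicle treated cultures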; settings: S. cerevisiae cln2 rad14 strain, hits give high values
Summary of the method: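 Each compound was tested on cln2 rad14 yeast. Inhibition of growth was calculated against vehicle-exposed controls.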

[5] = NCI Yeast Anticancer Drug Screen. Data for the bub3 strain (AID 167); settings: S. cerevisiae bub3 mutant strain, hits give high values
Summary of the method: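 Mutant yeast screening strain plus compound; vehicle-treated cultures serve as the 0% inhibition reference.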

[6] = NCI Yeast Anticancer Drug Screen. Data for the mlh1 rad18 strain (AID 175); settings: S. cerevisiae mlh1 rad18 strain growth inhibition, hits give high values
Summary of the method: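 Vehicle-treated cultures served as the reference for growth inhibition in a yeast strain carrying DNA damage repair alterations exposed to each compound.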

[7] = at 5.0 µM (retest, dose inferred, filed as 0.5)
[8] = at 50.0 µM (retest, dose inferred, filed as 5.0)

| SMILES | growth inhibition [1, 7] [%] | growth inhibition [1, 8] | growth inhibition ([1]; at 50.0 µM) | growth inhibition [2, 7] [%] | growth inhibition [2, 8] | growth inhibition ([2]; at 50.0 µM) | growth inhibition [3, 7] [%] | growth inhibition [3, 8] | growth inhibition ([3]; at 50.0 µM) | growth inhibition [4, 7] [%] | growth inhibition [4, 8] | growth inhibition ([4]; at 50.0 µM) | growth inhibition [5, 7] [%] | growth inhibition [5, 8] | growth inhibition ([5]; at 50.0 µM) | growth inhibition [6, 7] [%] | growth inhibition [6, 8] | growth inhibition ([6]; at 50.0 µM) |
| --- | --- | --- | --- | --- | --- | --- | --- | --- | --- | --- | --- | --- | --- | --- | --- | --- | --- | --- |
| CCOC(=O)C1=C(C)NC(=O)NC1c1ccc(N(CCCl)CCCl)cc1Cl (configuration not stated) | 6 | 78% (active) | 38.6% | 46 | 59% | 44.1% | -3 | 34% | 24.9% | -8 | 74% (active) | -10.8% | 13 | 97% (active) | 92.6% (active) | 3 | 88% (active) | 78.5% (active) |
| O=c1oc2ccccc2c(O)c1C(c1ccc(-c2ccccc2)cc1)c1c(O)c2ccccc2oc1=O | 9 | 52% | 78.1% (active) | 7 | 97% (active) | 89.8% (active) | -16 | 97% (active) | 81.6% (active) | 19 | 97% (active) | 85.2% (active) | 14 | 97% (active) | 77.5% (active) | 16 | 88% (active) | 89.3% (active) |
| CCOP(=S)(OCC)OC(c1ccc(Cl)cc1)c1ccc(Cl)cc1 | 3 | -11% | 12.8% | 0 | -7% | 6.2% | 7 | -20% | 0.25% | 6 | -29% | 15.8% | 11 | 18% | 49.6% | -1 | -11% | 11.6% |
| ClCCN(CCCl)c1ccc(C2N(Cc3ccc(Cl)cc3)CCCN2Cc2ccc(Cl)cc2)cc1 | 11 | 56% | 98.5% (active) | 10 | 39% | 98.5% (active) | 16 | 68% | 98.8% (active) | 4 | 24% | 94.9% (active) | 7 | 35% | 98.8% (active) | 33 | 94% (active) | 98.4% (active) |
| CN(C)CCCNc1ccnc2c(COC(=O)N(CCCl)CCCl)ccc([N+](=O)[O-])c12 | 15 | 33% | 52.5% | 23 | 41% | 53.7% | 34 | 75% (active) | 74.2% (active) | 22 | 63% | 43.6% | 10 | 42% | 38.1% | 22 | 82% (active) | 84.7% (active) |
| S=P(Nc1ccccc1)(Nc1ccccc1)Nc1ccccc1 | 21 | 94% (active) | 96.8% (active) | 18 | 94% (active) | 98% (active) | 12 | 95% (active) | 96.8% (active) | 7 | 94% (active) | 97.7% (active) | 19 | 92% (active) | 98.2% (active) | 23 | 94% (active) | 96.8% (active) |
| CCc1cc2c(cc1-c1csc(C/C(N)=N/O)n1)C(C)(C)CCC2(C)C | 55 | 88% (active) | 89.5% (active) | 38 | 92% (active) | 90.7% (active) | 52 | 93% (active) | 91.4% (active) | 39 | 96% (active) | 89.7% (active) | 48 | 93% (active) | 91% (active) | 60 | 94% (active) | 90.3% (active) |
| [I][Hg][CH2]C1COCC([CH2][Hg][I])O1 (configuration not stated) | 0 | 5% | 98.7% (active) | 4 | 6% | 99.5% (active) | 0 | 9% | 99.2% (active) | -1 | 7% | 98.2% (active) | 5 | -8% | 99.5% (active) | 0 | 7% | 99.2% (active) |
| CCOP(=O)(OCC)Oc1cc(C)c(SC#N)c(C)c1 | -6 | -7% | 29.6% | -2 | 3% | 20.6% | 10 | 25% | 17.1% | -7 | -6% | 66.3% | -3 | 18% | 53.7% | 10 | 76% (active) | 34% |

Reference: PubChem BioAssay (NCI)
